PubChem BioAssay (NCI)
This is part of a sample that, as a whole, favours compounds with a hit. Of some 79,000 tested, about 15% had one in any assay. Unmarked numbers belong to inactive results. Calls of active or inactive are those of the source. Rule as the data show it: active = growth inhibition above about 70%; inactive = the rest.

Assay: NCI Yeast Anticancer Drug Screen. Data for the mlh1 rad18 strain (AID 175)
Settings: S. cerevisiae mlh1 rad18 strain growth inhibition; at 5.0 µM (retest, dose inferred, filed as 0.5); hits give high values
In short: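 Test agents were incubated with a yeast strain of defined genotype (DNA damage repair defect). Inhibition of growth was derived by comparison with vehicle-exposed cultures.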

First: Cc1ccc(-n2c(CSc3ccc(Cl)cc3)nnc2SCc2nc3ccccc3[nH]2)cc1
Second: Clc1ccc(-c2nnc(-c3ccccn3)o2)c(Cl)c1
The growth inhibition of the first is higher: 2% for the first, 1% for the second.

Compared with `CC(=O)Nc1cccc(C(=O)O)c1`, `O=C(NCCl)Nc1ccccc1` is higher in growth inhibition: 1% for the first, 6% for the second.

Going from `COc1ccc2c(c1)CCCN2CCCCCCCCCN1CCCCC1` to `CC[C@]1(O)C[C@H]2[C@@H]3CCc4cc(OC)ccc4[C@H]3CC[C@]2(C)[C@H]1O`, the growth inhibition falls from 47% to -4%.

`CN(C)C(=O)/N=c1\ss/c(=N\C(=S)N(C)C)n1-c1ccccc1` and `CCOC(=O)C1=C(c2ccccc2)SC(c2ccccc2)N(C(C)C)C1=O` (stereo not drawn) are the same in growth inhibition: 9% for the first, 9% for the second.

Going from `CC(O)CC(O)CC1CCCO1` (stereo not drawn) to `O=C(O)c1ccc(N=CC2CO2)cc1` (stereo not drawn), the growth inhibition rises from 3% to 32%.

First: CCCCCCCCCCCCCCCCCCOS(=O)(=O)O (tested in a mixture with another compound)
Second: CCCC/C=C(/CCCCOCOCCOC)[Si](C)(C)C
The growth inhibition of the first is lower: -27% for the first, -8% for the second.

Going from `C/C(=N\NC(=S)N1CCCC1)c1nc2ncccc2[nH]1` to `O=[N+]([O-])c1ccc(NC(=S)N/N=C(\c2ccccc2)c2ccccn2)cc1`, the growth inhibition falls from 12% to 11%.

Compared with `CC(C)(C)C1=NN=C2c3ccccc3C(=O)C21` (stereo not drawn), `O=C1c2ccccc2C(=O)c2c1cc(O)c(O)c2O` is higher in growth inhibition: -3% for the first, 35% for the second.

Going from `CCC1(C)C(C#N)(C#N)C1(C#N)C#N` to `Cc1cc(O)ccc1SC#N`, the growth inhibition rises from -46% to 7%.

First: COc1ccc(N(C)Sc2ccccc2)cc1
Second: c1ccc2nc3ccccc3nc2c1
The growth inhibition of the first is higher: -10% for the first, -11% for the second.

Going from `C/C(CCn1[nH]c(=O)ccc1=O)=N\NS(=O)(=O)c1ccc(C)cc1` to `CC(C)S(=O)(=O)ON1C(=O)c2ccc(N(C)C)cc2C1=O`, the growth inhibition rises from -8% to 16%.

Compared with `CCC[n+]1ccc(/C=N\NC(N)=S)c2ccccc21`, `O=Cc1[nH]c(=S)[nH]c(=O)c1CCCc1ccccc1` is lower in growth inhibition: 17% for the first, 11% for the second.

Going from `O=S1CCS(=O)C1c1ccccc1` (stereo not drawn) to `CC1=C(C(=O)NCc2ccccc2)C(c2ccccc2O)C(C(=O)NCc2ccccc2)=C(C)N1`, the growth inhibition rises from 2% to 15%.

Compared with `NC(=O)c1c(Cl)nc2n1CCS2`, `O=C1/C(=C/c2ccc(Cl)cc2)CSC/C1=C\c1ccc(Cl)cc1` is higher in growth inhibition: 4% for the first, 16% for the second.

Going from `C=Cc1cc(=O)oc2cc(OC)ccc12` to `COc1ccc(C2COc3cc(O)c(O)cc3C2)cc1OC` (stereo not drawn), the growth inhibition falls from 30% to 1%.

Compared with `Cc1occc1C(=S)Nc1ccc(Cl)c(COC(C)(C)C)c1`, `S=C1NC2=C(CSC/C2=C\c2cccc(Br)c2)C(c2cccc(Br)c2)N1` (stereo not drawn) is lower in growth inhibition: 19% for the first, 5% for the second.

Going from `CCN(CC)CCOc1c(I)cc(I)cc1I` to `CCc1c(C(=O)OC)c(C(=O)OC)c(-c2ccccc2)n1CCn1c(CC)c(C(=O)OC)c(C(=O)OC)c1-c1ccccc1`, the growth inhibition rises from 1% to 2%.

Compared with `COc1cc[c]([Sn]([O][Sn]([Cl])([c]2ccc(OC)cc2)[c]2ccc(OC)cc2)[c]2ccc(OC)cc2)cc1`, `O=C(N/C(=C\c1ccc(/C=C(\NC(=O)c2ccccc2)c2nc3ccccc3s2)cc1)c1nc2ccccc2s1)c1ccccc1` is lower in growth inhibition: 55% for the first, 28% for the second.

`Cn1c(=O)cc[nH]c1=O` showed a growth inhibition of -5%.

With `O=[N+]([O-])c1cc(Cl)cc2c1nc(NCCO)c1ccccc12` the growth inhibition was 86% (active).
For `c1ccc2[nH]c(CN(CCN(Cc3nc4ccccc4[nH]3)Cc3nc4ccccc4[nH]3)Cc3nc4ccccc4[nH]3)nc2c1`, the growth inhibition was 96% (active).

Same assay, conditions: S. cerevisiae mlh1 rad18 strain growth inhibition; at 50.0 µM (retest, dose inferred, filed as 5.0); hits give high values

Going from `Cc1ccc(-n2c(CSc3ccc(Cl)cc3)nnc2SCc2nc3ccccc3[nH]2)cc1` to `O=C(N/C(=C\c1ccc(/C=C(\NC(=O)c2ccccc2)c2nc3ccccc3s2)cc1)c1nc2ccccc2s1)c1ccccc1`, the growth inhibition rises from -4% to 28%.

Going from `CC(=O)Nc1cccc(C(=O)O)c1` to `O=C(O)c1ccc(N=CC2CO2)cc1` (stereo not drawn), the growth inhibition rises from -3% to 22%.

First: COc1ccc2c(c1)CCCN2CCCCCCCCCN1CCCCC1
Second: CCCC/C=C(/CCCCOCOCCOC)[Si](C)(C)C
The growth inhibition of the first is higher: 63% for the first, 4% for the second.

First: CC(O)CC(O)CC1CCCO1 (stereo not drawn)
Second: NC(=O)c1c(Cl)nc2n1CCS2
The growth inhibition of the first is higher: 8% for the first, 1% for the second.

First: CC(C)(C)C1=NN=C2c3ccccc3C(=O)C21 (stereo not drawn)
Second: c1ccc2nc3ccccc3nc2c1
The growth inhibition of the first is lower: 44% for the first, 65% for the second.

Compared with `C/C(CCn1[nH]c(=O)ccc1=O)=N\NS(=O)(=O)c1ccc(C)cc1`, `CC(C)S(=O)(=O)ON1C(=O)c2ccc(N(C)C)cc2C1=O` is higher in growth inhibition: 11% for the first, 40% for the second.

First: CCC[n+]1ccc(/C=N\NC(N)=S)c2ccccc21
Second: CC1=C(C(=O)NCc2ccccc2)C(c2ccccc2O)C(C(=O)NCc2ccccc2)=C(C)N1
The growth inhibition of the first is higher: 33% for the first, 15% for the second.

First: O=S1CCS(=O)C1c1ccccc1 (stereo not drawn)
Second: O=C1/C(=C/c2ccc(Cl)cc2)CSC/C1=C\c1ccc(Cl)cc1
The growth inhibition of the first is lower: 39% for the first, 42% for the second.

Compared with `Cc1cc(O)ccc1SC#N`, `Cn1c(=O)cc[nH]c1=O` is lower in growth inhibition: 66% for the first, 1% for the second.

With `CCc1c(C(=O)OC)c(C(=O)OC)c(-c2ccccc2)n1CCn1c(CC)c(C(=O)OC)c(C(=O)OC)c1-c1ccccc1` the growth inhibition was 54%.

In the case of `CN(C)C(=O)/N=c1\ss/c(=N\C(=S)N(C)C)n1-c1ccccc1`, the growth inhibition was 92% (active).
For `Clc1ccc(-c2nnc(-c3ccccn3)o2)c(Cl)c1`, the growth inhibition was 96% (active).
With `CC[C@]1(O)C[C@H]2[C@@H]3CCc4cc(OC)ccc4[C@H]3CC[C@]2(C)[C@H]1O` the growth inhibition was 99% (active).
In the case of `CCCCCCCCCCCCCCCCCCOS(=O)(=O)O` (tested in a mixture with another compound), the growth inhibition was 80% (active).
In the case of `C/C(=N\NC(=S)N1CCCC1)c1nc2ncccc2[nH]1`, the growth inhibition was 97% (active).
In the case of `CCC1(C)C(C#N)(C#N)C1(C#N)C#N`, the growth inhibition was 95% (active).
With `COc1ccc(N(C)Sc2ccccc2)cc1` the growth inhibition was 97% (active).
With `C=Cc1cc(=O)oc2cc(OC)ccc12` the growth inhibition was 98% (active).
With `O=[N+]([O-])c1cc(Cl)cc2c1nc(NCCO)c1ccccc12` the growth inhibition was 93% (active).
For `Cc1occc1C(=S)Nc1ccc(Cl)c(COC(C)(C)C)c1`, the growth inhibition was 85% (active).
In the case of `CCN(CC)CCOc1c(I)cc(I)cc1I`, the growth inhibition was 99% (active).
With `COc1ccc(C2COc3cc(O)c(O)cc3C2)cc1OC` (stereo not drawn) the growth inhibition was 90% (active).
With `O=C1c2ccccc2C(=O)c2c1cc(O)c(O)c2O` the growth inhibition was 95% (active).
In the case of `COc1cc[c]([Sn]([O][Sn]([Cl])([c]2ccc(OC)cc2)[c]2ccc(OC)cc2)[c]2ccc(OC)cc2)cc1`, the growth inhibition was 94% (active).
In the case of `CCOC(=O)C1=C(c2ccccc2)SC(c2ccccc2)N(C(C)C)C1=O` (stereo not drawn), the growth inhibition was 76% (active).
With `S=C1NC2=C(CSC/C2=C\c2cccc(Br)c2)C(c2cccc(Br)c2)N1` (stereo not drawn) the growth inhibition was 98% (active).
For `c1ccc2[nH]c(CN(CCN(Cc3nc4ccccc4[nH]3)Cc3nc4ccccc4[nH]3)Cc3nc4ccccc4[nH]3)nc2c1`, the growth inhibition was 93% (active).
For `O=[N+]([O-])c1ccc(NC(=S)N/N=C(\c2ccccc2)c2ccccn2)cc1`, the growth inhibition was 89% (active).
In the case of `O=C(NCCl)Nc1ccccc1`, the growth inhibition was 83% (active).
In the case of `O=Cc1[nH]c(=S)[nH]c(=O)c1CCCc1ccccc1`, the growth inhibition was 97% (active).
